From PubChem BioAssay
For part of these data: Measured potencies and affinities stand elsewhere. Activity calls are given as the source filed them.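 Rule for the calls, unless noted: active = fitted half-maximal concentration within the tested dose range, moderate curve steepness, a statistically real signal drop, and little compound fluorescence or tag-binding interference; inactive = the rest.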

Assays:
[1] = biological target: Cell division control protein 42 homolog (Homo sapiens) (UniProt P60953); test: activated mutant Cdc42 GTP-binding inhibitors, dose response, biochemical, multiplex bead flow cytometry, Bodipy-FL-GTP (AID 1333)
Sequence of Cell division control protein 42 homolog (Homo sapiens) (P60953 whole entry, looked up): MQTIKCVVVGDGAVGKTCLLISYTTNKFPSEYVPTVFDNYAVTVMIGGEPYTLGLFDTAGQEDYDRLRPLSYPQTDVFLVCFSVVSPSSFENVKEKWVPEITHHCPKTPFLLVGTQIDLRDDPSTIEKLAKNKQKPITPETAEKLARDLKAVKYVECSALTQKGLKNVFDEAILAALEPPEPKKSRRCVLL

[2] = biological target: Cell division control protein 42 homolog (Homo sapiens) (UniProt P60953); test: wildtype Cdc42 GTP-binding inhibitors, dose response, biochemical, multiplex bead flow cytometry, Bodipy-FL-GTP (AID 1334;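 active = fitted half-maximal concentration within the tested range, moderate curve steepness, significant signal drop, and little compound fluorescence or bead-linkage interference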); details: bead-based flow cytometry, Bodipy-FL-GTP binding to GST-Cdc42; at 100 µM (top of the series) unless noted
[3] = biological target: GTPase HRas (Homo sapiens) (UniProt P01112); test: inhibitors of GTP binding to wildtype Ras, dose response, biochemical, multiplex bead flow cytometry (AID 1335;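 active = fitted half-maximal concentration within 10 nM to 100 µM, steepness 0.5 to 2, significant signal drop, low assay interference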); details: bead-based flow cytometry, Bodipy-GTP binding to GST-Ras; at 100 µM (top of the series) unless noted
Sequence of GTPase HRas (Homo sapiens) (P01112 whole entry, looked up): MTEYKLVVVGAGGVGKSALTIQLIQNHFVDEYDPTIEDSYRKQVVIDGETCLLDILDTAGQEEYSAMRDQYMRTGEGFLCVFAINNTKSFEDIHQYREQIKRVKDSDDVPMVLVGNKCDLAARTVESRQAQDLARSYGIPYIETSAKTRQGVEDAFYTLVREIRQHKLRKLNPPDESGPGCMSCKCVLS

[4] = test system: Ras-related protein Rab-7a (dog), GTP binding; test: Rab7 GTP binding inhibitors, potency, dose response, biochemical, wildtype, multiplex bead flow cytometry (AID 1336; call rule not given here)
[5] = biological target: Ras-related C3 botulinum toxin substrate 1 (Homo sapiens) (UniProt P63000); test: wildtype Rac1 GTP binding inhibitors, dose response, biochemical, multiplex bead flow cytometry (AID 1340;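 active = dose curve with midpoint inside tested range, moderate steepness, plateau gap beyond fit error, low compound glow and bead-link interference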); details: GST-Rac1 beads, Bodipy-FL-GTP binding; at 100 µM (top of the series) unless noted
[6] = biological target: GTPase HRas (Homo sapiens) (UniProt P01112); test: activated Ras mutant GTP binding inhibitors, dose response, biochemical, multiplex bead flow cytometry (AID 1341;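 active = dose-response curve with midpoint inside the tested range, moderate steepness, significant amplitude and little compound fluorescence or bead-attachment interference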;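 note: GST-tagged constitutively activated Ras mutant immobilized on beads and multiplexed with other GTPases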)

Row | Structure (SMILES) | outcome [1] | fluorescence, percent of control (lower = inhibition) [2] [%] | GTP binding, percent of control [3] | outcome [4] | GTP binding signal, raw median fluorescence (lower = inhibition) (MCF (arbitrary fluorescence units)) [5] | outcome [6]
1 | CCOc1cc(/C=N/Nc2nncc(-c3ccccc3)n2)ccc1O | inactive | 37.4 | 75.5% | inactive | 160 | inactive
2 | Cc1ccc(OCc2ccccc2C)c(C(=O)O)c1 | inactive | 58.3 | 207% | inactive | 54.4 | inactive
3 | O=c1[nH]cnc2c1C(c1ccccc1[N+](=O)[O-])c1c(nc[nH]c1=O)O2 | inactive | 38.6 | 50% | inactive | 113 | inactive
4 | CCOC(=O)Cn1nnnc1C(CC)N(Cc1cccs1)Cc1cc2cc(C)ccc2[nH]c1=O (stereo not drawn) | inactive | 96.4 | 186% | inactive | 194 | inactive
5 | CC1(C)CC2CC(C)(CN2C(=O)c2cccs2)C1 (stereo not drawn) | inactive | 43.3 | 59.5% | inactive | 184 | inactive
6 | Cc1cccc(CNc2ncccc2C(=O)O)c1 | inactive | 61.9 | 224% | inactive | 57 | inactive
7 | CCCOC(=O)NC1CCS(=O)(=O)C1 (stereo not drawn) | inactive | 99.8 | 159% | inactive | 198 | inactive
8 | CCOc1cc(C2c3c(-c4ccccc4)n[nH]c3C(=O)N2c2ccc(C(=O)O)cc2)ccc1O (stereo not drawn) | inactive | 29 | 79.3% | inactive | 95.9 | inactive
9 | C=CCN1C(=O)/C(=C/C=C2/N(CC)c3ccc(S(=O)(=O)N(C)C)cc3N2CC)SC1=S | inactive | 56.2 | 88.4% | inactive | 215 | inactive
10 | COc1ccc(C(=O)NC(=S)N2CC(C)OC(C)C2)cc1 (stereo not drawn) | inactive | 54.3 | 68.1% | inactive | 216 | inactive
11 | Cc1ccccc1CSCc1ccc(C(=O)O)o1 | inactive | 61.3 | 89.8% | inactive | 30.2 | inactive
12 | COc1ccc(S(=O)(=O)n2oc(=O)cc2-c2ccccc2)cc1 | inactive | 42.2 | 90.8% | inactive | 248 | inactive
13 | Cc1nnc2ccc(-c3cccc(NC(=O)c4ccco4)c3)nn12 | inactive | 28.7 | 59.2% | inactive | 131 | inactive
14 | Nc1[nH]nc2ncc3cc4ccccc4nc3c12 | inactive | 34.1 | 71.9% | inactive | 153 | inactive
15 | Cc1ccc(S(=O)(=O)Cc2ccc(C(=O)N3CCN(c4cc(C)ccc4C)CC3)o2)cc1 | inactive | 35 | 59.9% | inactive | 0 | inactive
16 | CCOC(=O)c1cnc(SCc2ccc(C)cc2)nc1N | inactive | 32 | 82.3% | inactive | 238 | inactive
17 | CSc1nc2ccc(NS(=O)(=O)c3c(Cl)cccc3Cl)cc2s1 | inactive | 31.2 | 77.9% | inactive | 245 | inactive
18 | COc1cccc(/C=N/Nc2nn3cnnc3c3ccccc23)c1 | inactive | 36.5 | 47.3% | inactive | 120 | inactive
19 | O=C(O)CSc1ccc2nnc(-c3cccnc3)n2n1 | inactive | 35.6 | 73.9% | inactive | 151 | inactive
20 | CCc1ccc(Cn2nnc(C(=O)O)c2C(=O)O)cc1 | inactive | 58.5 | 82.3% | inactive | 30.7 | inactive
21 | Cc1nn2c(-c3cccc(NC(=O)c4ccco4)c3)nnc2c2ccccc12 | inactive | 37.4 | 51% [at 33.3 µM] | inactive | 136 | inactive

Row | Structure (SMILES) | outcome [1] | fluorescence, percent of control (lower = inhibition) [2] [%] | GTP binding, percent of control [3] | outcome [4] | GTP binding signal, raw median fluorescence (lower = inhibition) (MCF (arbitrary fluorescence units)) [5] | outcome [6]
22 | O=C(O)Cn1cc(C(=O)C2CCCCC2)c2ccccc21 | inactive | 59.5 | 88.6% | inactive | 32 | inactive
23 | CN(/N=C/c1ccc(Br)o1)C1=NS(=O)(=O)c2ccccc21 | inactive | 32.2 | 69.7% | inactive | 185 | inactive
24 | Cc1ccc(N2C(=O)c3ccccc3C2Nc2cccnc2)nc1 (stereo not drawn) | inactive | 37 | 84.5% | inactive | 272 | inactive
25 | COc1cc(-c2cc(-c3ccc(O)cc3)nc(N)c2C#N)ccc1O | inactive | 28 | 70.9% | inactive | 158 | inactive
26 | Cc1ccc(C)c(CSc2ncccc2C(=O)O)c1 | inactive | 64.5 | 73.7% | inactive | 222 | inactive
27 | S=c1[nH]nc(-c2ccc3ccccc3n2)n1-c1ccccc1Cl | inactive | 45.1 | 60.2% | inactive | 165 | inactive
28 | Cc1ccccc1NC(=O)c1ccc(NC(=O)C2CC(=O)OC23CCCCC3)cc1 (stereo not drawn) | inactive | 32.9 | 76.1% | inactive | 195 | inactive
29 | O=C(O)c1ccccc1NCc1ccc2c(c1)OCO2 | inactive | 69.6 | 89.5% | inactive | 54 | inactive
30 | COc1ccc(CNCc2ccc(C(=O)O)s2)cc1 | inactive | 64.9 | 89.4% | inactive | 33.5 | inactive
31 | COc1cc(NC(=O)c2cccs2)c(OC)cc1NC(=O)CCC(=O)Nc1cccc2ncccc12 | inactive | 32.3 | 72.4% | inactive | 144 | inactive
32 | CCOC(=O)c1cc2c(N)c(C(=O)c3ccc(Br)cc3)sc2[nH]c1=O | inactive | 29 | 69.1% | inactive | 145 | inactive
33 | Cc1cc(N=NC(=O)c2ccccc2O)c2ccccc2c1O | inactive | 36.1 | 85.2% | inactive | 243 | inactive
34 | N#C/C(=C/c1ccc(-c2cc(C(=O)O)cc(C(=O)O)c2)o1)c1nc2ccccc2s1 | inactive | 27 | 66.4% | inactive | 110 | inactive
35 | Cc1cc(C)n2ncc(C(=O)O)c2n1 | inactive | 35.6 | 84% | inactive | 266 | inactive
36 | CS(=O)(=O)N1CCN(C(=O)C2c3ccccc3Oc3ccccc32)CC1 | inactive | 36.7 | 78.7% | inactive | 268 | inactive
37 | CC(C)(C)C(=O)OCC1OC(n2cnc(C(N)=O)n2)C(O)C1O (stereo not drawn) | inactive | 35.8 | 81.6% | inactive | 266 | inactive
38 | N#CC(C#N)=C(Nc1ccc(F)cc1)SCc1cccc(Br)c1 | inactive | 45.8 | 61.7% | inactive | 181 | inactive
39 | COCCNc1nc(=S)[nH]c2cc(OC)c(OC)cc12 | inactive | 35.9 | 43.7% | inactive | 103 | inactive
40 | CCOc1ccc(NC(=S)N=Nc2c(O)[nH]c3ccccc23)cc1 | inactive | 35.5 | 74.3% | inactive | 170 | inactive
41 | O=C(O)Cc1coc2cc3c(cc12)CCC3 | inactive | 29.9 | 79.1% | inactive | 251 | inactive
42 | N#Cc1c(=O)c2nc(NCc3ccccc3)ncc2n2ccccc12 | inactive | 41.3 | 48.1% | inactive | 0 | inactive

Row | Structure (SMILES) | outcome [1] | fluorescence, percent of control (lower = inhibition) [2] [%] | GTP binding, percent of control [3] | outcome [4] | GTP binding signal, raw median fluorescence (lower = inhibition) (MCF (arbitrary fluorescence units)) [5] | outcome [6]
43 | CNC(=O)COC(=O)c1cc(NC(=O)c2ccco2)c(OC)c(OC)c1 | inactive | 39.3 | 78% | inactive | 158 | inactive
44 | Cc1ccc(/C=N/NC(=O)C2CCN(Cc3ccc(F)cc3Cl)CC2)o1 | inactive | 39 | 82.7% | inactive | 241 | inactive
45 | O=S(=O)(Nc1cc(Sc2ncn[nH]2)c(O)c2ccccc12)c1ccccc1 | inactive | 31.4 | 71.9% | inactive | 155 | inactive
46 | CC(C)(C)NC(=O)CSc1nccn1Cc1ccccc1 | inactive | 33.3 | 78.6% | inactive | 144 | inactive
47 | COc1ccc(CNc2nc3c(c(=O)n(Cc4ccc(Br)cc4)c(=O)n3C)n2C)cc1 | inactive | 32 | 83.8% | inactive | 222 | inactive
48 | Cc1cccc(OCCn2c(SCCC(=O)O)nc3ccccc32)c1 | inactive | 58 | 85.4% | inactive | 28.9 | inactive
49 | COc1ccc(/C=N/NC(=O)CSc2n[nH]c(=O)[nH]c2=O)cc1 | inactive | 53.1 | 69.6% | inactive | 0 | inactive
50 | CNc1ncc(C(=O)c2ccc(Br)cc2)s1 | inactive | 37.3 | 85.2% | inactive | 277 | inactive
51 | Cc1cccc(CCNc2ncccc2C(=O)O)c1 | inactive | 122 | 337% | inactive | 101 | inactive
52 | O=C(Oc1cccc(O)c1)C1CCCCC1 | inactive | 36.8 | 81.6% | inactive | 296 | inactive
53 | CCc1ccc(OCc2cccc(C(=O)O)c2)cc1 | inactive | 58.6 | 87.5% | inactive | 32.6 | inactive
54 | Cc1ccc(S(=O)(=O)c2cc3c(=O)n4ccccc4nc3n(C)c2=N)cc1 | inactive | 31.2 | 65.8% | inactive | 158 | inactive
55 | CCCc1cc(NCc2ccccn2)n2c(nc3ccccc32)c1C#N | inactive | 30.1 | 68.2% | inactive | 167 | inactive
56 | C=CCc1ccccc1OCc1cccc(C(=O)O)c1 | inactive | 78.7 | 99.3% | inactive | 56.1 | inactive
57 | CCOc1ccc(-n2c(C)nc3cc(C(=O)NCc4ccc5c(c4)OCO5)ccc32)cc1 | inactive | 41.7 | 62.5% | inactive | 163 | inactive
58 | C=CCc1ccc(OCc2ccc(C(=O)O)o2)c(OC)c1 | inactive | 58.9 | 86.5% | inactive | 31.4 | inactive
59 | Cc1cc(C)cc(Nc2cc(C(=O)O)c3ccccc3n2)c1 | inactive | 58.9 | 80.4% | inactive | 30.7 | inactive
60 | Clc1ccc(Cn2ncc3c(N4CCOCC4)ncnc32)cc1 | inactive | 50.5 | 66.4% | inactive | 209 | inactive
61 | O=C(COC(=O)C12CC3CC(CC(C3)C1)C2)Nc1nc2c(F)c(F)c(F)cc2s1 | inactive | 44.1 | 68.1% | inactive | 0 | inactive
62 | CCOC(=O)c1c2c3c(cccc3[nH]c1=O)C(=O)c1ccccc1-2 | inactive | 35.5 | 77.9% | inactive | 176 | inactive
63 | COc1ccc2nc(/C(C#N)=C\c3ccc(C(=O)O)cc3)[nH]c2c1 | inactive | 31.4 | 72.6% | inactive | 189 | inactive
